Reference: PubChem BioAssay AID738 (SRMLSC, 2007)
About 4,900 (5%) of roughly 98,000 compounds were called active. The list comes from a sample in which actives are over-represented; it also holds similar structures and randomly drawn compounds. Values without a mark were called inactive. Rule as the data show it: active = inhibition above about 30%; inactive = the rest.

Assay: yeast control strain growth suppression – counter-screen for post-Golgi transport modulator project, primary screen (AID 738)
Conditions: efflux-deficient yeast background strain, growth absorbance A615, 16 h; at 10 µM; hits give high values

Structure (SMILES) | inhibition
C=CCNc1cnn(-c2ccc(C)cc2)c(=O)c1Cl | 8.21%
O=C(Nc1ccccc1N1CCCCC1)c1ccc2nccnc2c1 | 16.6%
CCOc1cccc(SCc2noc(C(=O)NC(C)C)c2C(=O)O)c1 | -0.31%
Cc1ccc(OC(=O)c2ccccc2C(=O)OCC(F)(F)C(F)F)cc1 | 5.33%
CN1CC(c2ccccc2)C2(COc3ccccc3C2=O)C12C(=O)Nc1ccccc12 (stereo not given) | 32.5% (active)
O=C(Cc1ccc(S(=O)(=O)N2CCOCC2)s1)NCCC(c1ccccc1)c1ccccc1 | 22.9%
COC(=O)c1c(NC(=O)c2cccs2)sc2c1CCCC2 | 10.9%
C=CCOC(=O)C1=C(C)NC(C)=C(C(=O)OCC=C)C1c1cccs1 | 39.5% (active)
O=C(Nc1ccccc1)OCc1cc(-c2ccc(Cl)cc2)on1 | 10.1%
FC(F)(F)c1cccc(NC(=S)Nc2cccc(Cl)c2)c1 | 35.1% (active)
COc1ccc(OCC(=O)NNC(=O)c2ccc(-c3ccccc3)cc2)cc1 | -1.92%
CCOc1ccc(-n2c(N)c(C(=O)NCC3CCCO3)sc2=S)cc1 (stereo not given) | 3.93%
CN(C(=O)CSc1nnc(N)s1)c1c(N)n(Cc2ccccc2)c(=O)[nH]c1=O | 7.66%
COc1ccc(NC(=O)Nc2ccc3nc(C)c(C)nc3c2)cc1 | 8.79%
COCCn1nnnc1C(c1ccccc1Cl)N1CCN(c2ccccc2OC)CC1 (stereo not given) | 3.75%
COc1cccc(-c2cc(C(=O)N/N=C/c3ccc(OC)c(COC(C)=O)c3)c3ccccc3n2)c1 | -0.83%
Cc1ccc(NC(=O)C(C)c2cccc(C(=O)c3ccccc3)c2)cc1 (stereo not given) | 9.41%
N#C/C(=C(/O)COc1cccc2ccccc12)c1nc2ccccc2[nH]1 | -2.22%
COc1ccc(CCNC(=O)COC(=O)c2ccc[nH]c2=O)cc1 | 8.99%
CO/N=C/c1ccc(N2CCN(C(=O)c3cccc(Cl)c3)CC2)c([N+](=O)[O-])c1 | -2.25%

Structure (SMILES) | inhibition
O=C(Nc1cccc2ncccc12)c1ccc(-c2ccc(Cl)cc2Cl)o1 | 37.2% (active)
CCCCCCOC(=O)NCC(O)c1ccccc1 (stereo not given) | 4.19%
CC(C)C(c1nnnn1Cc1ccccc1)N1CCC(C(N)=O)CC1 (stereo not given) | -0.16%
N/C(Cc1ccc([N+](=O)[O-])cc1)=N\OC(=O)COc1ccc2ccccc2c1 | 18.8%
O=C(Cn1cc2c(n1)CCCCC2)NCCN1CCOCC1 | -2.81%
COCCNC(=O)COc1ccc(C)c(C)c1 | -10.9%
O=C(O)c1ccccc1-c1ccccc1C(=O)Nc1cccc2ccccc12 | 9.42%
COCCCNC(NC(=O)c1ccc(C)cc1)C(Cl)(Cl)Cl (stereo not given) | -2.93%
O=C(COc1ccccc1)Nc1nonc1NC(=O)COc1ccccc1 | 14.2%
Clc1cccc(-c2nc3nc4ccccc4nc3n2Cc2ccco2)c1 | 32.4% (active)
CC1CN(c2nc(-c3ccccc3)nnc2-c2ccccc2)CC(C)O1 (stereo not given) | 31.6% (active)
Cc1ccc(-c2nnc(-n3nnc4ccccc43)c3ccccc23)cc1 | 12%
CC(C)c1cc(C(N)=O)c(NC(=O)c2cccc(COc3ccc(Br)cc3)c2)s1 | 15.8%
CCCCOC(=O)c1ccc(N2C(=O)CC(N3CCN(C/C=C/c4ccccc4)CC3)C2=O)cc1 (stereo not given) | 30.1% (active)
O=C(CN1CCN(c2nc(-c3ccccc3)cs2)CC1)NCc1ccc2c(c1)OCO2 | 44.6% (active)
CCC(C)(C)n1nnnc1C(c1cccs1)N1CCN(Cc2ccccc2)CC1 (stereo not given) | 3.99%
CC(C)(CCl)C(=O)Nc1ccc(Sc2ccc(F)cc2)cc1 | 37.1% (active)
O=C(/C=C/c1cccs1)c1cc(Cl)ccc1OC(=O)N1CCOCC1 | 16.3%
O=C(COc1ncnc2c(Cl)cc(Cl)cc12)N1CCN(S(=O)(=O)c2ccccc2)CC1 | 0.78%
COc1cccc(NC(=O)Cc2ccc(C)cc2)c1 | 2.33%

Structure (SMILES) | inhibition
Cc1cccc(N(C(=O)Cc2cccs2)C(C(=O)NC2CCCC2)c2ccsc2)c1 (stereo not given) | 2.59%
CCOc1cc(-c2cc(-c3ccc(OC)cc3)nc(N)c2C#N)ccc1O | -2.55%
CCCC(=O)N1CCc2[nH]c3ccccc3c2C1 | -9.39%
CCOc1cc(C2C(C(=O)OC)=CN(C3CCCC3)C=C2C(=O)OC)cc(Br)c1O | 38.7% (active)
Cc1c(-c2ccccc2)nc(N)c(C#N)c1-c1cccs1 | 15%
COc1ccc(/C=C(\NC(=O)c2ccc(OC)c(OC)c2)C(=O)NCCc2c[nH]c3ccccc23)cc1 | 6.34%
CN1CCN(c2nc3c(c(=O)[nH]c(=O)n3C)n2Cc2cccc3ccccc23)CC1 | 9.64%
COc1ccc(SCc2noc(C(=O)NCC3CCCO3)c2C(=O)O)cc1 (stereo not given) | 0.46%
CCCCOc1ccc(C(C)(O)CCN2CCOCC2)cc1 (stereo not given) | 12.6%
O=C(COc1ccc2c(C(F)(F)F)cc(=O)oc2c1)Nc1ccc2c(c1)OCCO2 | 3.57%
Cc1ccc(CNC(=O)c2ccccc2CCc2ccccc2)cc1 | 35.3% (active)
c1ccc(Nc2nc(-c3ccncc3)cs2)nc1 | 4.87%
O=[N+]([O-])c1ccccc1NCc1ccc(Cl)cc1 | 9.17%
COC(=O)c1cc(OC)c(OC)cc1NC(=O)CSc1ccc(C)cc1 | 4.16%
O=C(c1ccccc1)C(Cn1cncn1)C(Sc1ccccc1)c1ccccc1 (stereo not given) | 26.1%
CCn1c(SCC(=O)Nc2ccc(OC)c(OC)c2)nnc1-c1c[nH]c2ccccc12 | 7.39%
O=C(CNC(=O)c1ccc(Cl)cc1Cl)NCC(=O)Nc1ccccc1N1CCOCC1 | 1.21%
O=C(Cc1cccs1)N1CCCC(c2nc(-c3ccc(S(=O)(=O)N4CCCC4)cc3)no2)C1 (stereo not given) | 2.8%
CCC1(CC)Cc2ccccc2-c2nc3ccccc3c(=O)n21 | 8.32%
O=C(Cn1cncn1)N/N=C/c1c2ccccc2cc2ccccc12 | -2.2%
